The source of these data is PubChem BioAssay AID1626 (SRMLSC, 2009).

In all, about 220,000 compounds went through this assay and about 2,000 (0.91%) were called active. About 2% were inconclusive and are not listed. A selection follows. Results with a measured potency or affinity are listed apart. A number with no mark means an inactive call. No stated cut-off is given here; in the data, inconclusive means inhibition above about 80% without an active follow-up result; inactive means below that; test concentration not stated here.

The nature of the assay: M. tuberculosis H37Rv growth inhibitors, H37Rv strain (AID 1626).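 Further: bacteria incubated seven days before Alamar blue readout; 0% = bacteria only wells and 100% = bacteria with antibiotic wells.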 As to conditions: stronger effect = higher value, concentration not given here.
The inhibition is the change of the read-out against control, counted positive when it falls. As to `Cc1cc(=O)oc(C)c1C(=O)Nc1cccc(F)c1`, the inhibition was -6.13%.

Regarding `CNC(=S)Nc1cccc(C(C)=O)c1`, the inhibition was -3.56%.

Turning to `Cc1ccc(N=C2NC(=O)/C(=C/c3cccnc3)S2)c(C)c1`, the inhibition was 20.4%.

Take `COCCCn1c(SCc2ccccc2)nc2cc(OC)c(OC)cc2c1=N`: the inhibition was 0.99%.

`COCCCn1c(SCc2ccc(OC)cc2)nc2cc(OC)c(OC)cc2c1=N`: the inhibition was 1.79%.

As to `COc1cc2nc(SCc3ccc(Cl)cc3Cl)n(Cc3cccs3)c(=N)c2cc1OC`, the inhibition is 11.9%.

For the compound `COc1cc2nc(SCc3ccc(C(F)(F)F)cc3)n(Cc3cccs3)c(=N)c2cc1OC`, the inhibition was -5.09%.

For the compound `COCCCn1c(SCc2cccc(OC)c2)nc2cc(OC)c(OC)cc2c1=N`, the inhibition is 6.91%.

As for `COc1ccc(-c2nc(Cn3c(SCc4cccc(F)c4)nc4ccncc43)c(C)o2)cc1OC`, the inhibition is 55.2%.

Turning to `COc1cc2nc(SCc3ccc(F)cc3)n(Cc3cccs3)c(=N)c2cc1OC`, the inhibition was 8.63%.

Take `COc1ccc(-c2nc(Cn3c(SCc4ccc(F)cc4)nc4ccncc43)c(C)o2)cc1OC`: the inhibition was 67.8%.

On to `O=C(C(=O)N1CCc2ccccc2C1)c1cn(CC(=O)N2CCOCC2)c2ccccc12`, for which the inhibition is -0.84%.

Turning to `CCOC(=O)/C=C(\C)N1N=C(c2ccccc2)CC1c1ccccc1` (stereo not drawn), the inhibition is 33.1%.

Turning to `C=CCOc1ccccc1CNCCc1ccc(S(N)(=O)=O)cc1`, the inhibition was 0.31%.

Take `CCOC(=O)c1cccc(NC(=S)NCc2ccc(C)cc2)c1`: the inhibition was 2.33%.

Take `COCCNC(=O)c1cccc(C)c1[N+](=O)[O-]`: the inhibition is 3.44%.

For `CC1CC1C(=O)OCC(=O)Nc1cccc(S(=O)(=O)NC2=NCCCCC2)c1` (stereo not drawn), the inhibition is -7.4%.

Regarding `COc1ccc(CCNC(=O)C2CC3Cn4c(nc5ccccc54)C3N2Cc2ccccc2)cc1` (stereo not drawn), the inhibition is -0.23%.

Consider `Cc1ccc(S(=O)(=O)CCC(=O)OCC(=O)N2CC(=O)Nc3ccccc32)cc1`, for which the inhibition is -1.54%.

On to `COc1ccc(-n2c(SCC(=O)Nc3cc(C(=O)O)ccc3C)nc3ccccc3c2=O)cc1Cl`, for which the inhibition is -8.45%.

Regarding `CN1/C(=C\C(=O)c2cccnc2)C(C)(C)c2ccccc21`, the inhibition was -3.35%.

Take `CN1/C(=C\C(=O)c2cncc(Br)c2)C(C)(C)c2ccccc21`: the inhibition is 25.1%.

With `Cc1ccc2cc3cc(C(=O)N4CCC5(CC4)OCCO5)oc3nc2c1`, the inhibition is -1.4%.

For `COc1ccc2nc3oc(C(=O)N4CCC5(CC4)OCCO5)cc3cc2c1`, the inhibition is 5.85%.

Take `CCN(C(=O)CSc1cc(C)c2cccc(C)c2n1)C1CCS(=O)(=O)C1` (stereo not drawn): the inhibition is 1.8%.

In the case of `O=C(CCC1CCCN(C(=O)CC2=CCCCC2)C1)N1CCN(c2ccccn2)CC1` (stereo not drawn), the inhibition is 8.51%.

For `CCSc1nnc([C@H](Cc2ccccc2)NC(=O)OC(C)(C)C)o1`, the inhibition was 14.6%.

`NS(=O)(=O)c1ccc(CCNC(=O)NC23CC4CC(CC(C4)C2)C3)cc1`: the inhibition was 3.03%.

As to `O=C(NCCCO)NC12CC3CC(CC(C3)C1)C2`, the inhibition is 1.78%.

Regarding `O=C(NCCC1=CCCCC1)NC1CCCCC1`, the inhibition was -1.65%.

Regarding `COc1ccc(CCNC(=O)NC23CC4CC(CC(C4)C2)C3)cc1OC`, the inhibition was -2.6%.

For `CCOC(=O)c1cc(-c2ccccc2)nn1-c1ccccn1`, the inhibition is -4.13%.

Consider `C#CCOCCOCCOCCNc1nc(N2CCOCC2)nc(N2CCN(C(=O)Cn3cc(CCCN=C(N)N)nn3)CC2)n1`, for which the inhibition was -13.8%.

For `CCN(CC)C(=O)c1cc2c(=O)c3cc(F)ccc3oc2nc1C`, the inhibition was 1.36%.

Consider `Cc1ccc(Nc2nc3ccccc3n3nnnc23)cc1`, for which the inhibition was -0.03%.

On to `CCCCC(=O)c1ccc(O)cc1O`, for which the inhibition was 77%.

Turning to `O=C(CCO)c1ccc(O)cc1`, the inhibition is 12.1%.

Consider `CCC(=O)c1ccc(O)cc1`, for which the inhibition was 14.2%.

For `CCCCCCCC(=O)N/N=C(\C)c1ccc(O)cc1O`, the inhibition was 11.6%.

As to `O=C(NCc1ccc(Cl)cc1)c1noc2c1CCCCC2`, the inhibition is 4.19%.

Regarding `COc1ccc(NC2=CC(=O)CC(c3ccccc3)C2)cc1` (stereo not drawn), the inhibition is -3.06%.

As for `O=C(O)CC(CC(=O)Nc1ccc(F)c(Cl)c1)c1ccc(Cl)cc1Cl` (stereo not drawn), the inhibition is -8.97%.

For the compound `NNC(=O)C(Cc1ccccc1)NC(=O)OCc1ccccc1` (stereo not drawn), the inhibition is 3.92%.

Consider `O=C(Nc1ccc(Cl)c(Cl)c1)c1ccc(Cl)c(Cl)c1`, for which the inhibition is 2.4%.

Take `Clc1ccc(C2=NCCN2)cc1`: the inhibition is 4.97%.

For the compound `CCCN1C(=O)c2cc(C(=O)NCc3cccs3)ccc2C1O` (stereo not drawn), the inhibition is -13.3%.

Consider `O=C(Nc1ccc(F)c(Cl)c1)C1CC(=O)n2c(nc3ccccc32)N1` (stereo not drawn), for which the inhibition was -5.64%.

Take `Cc1ccc(/C=N/N2CCN(c3ccccc3)CC2)cc1`: the inhibition was -2.14%.

In the case of `O=c1cc(-c2cccs2)oc2ccc(Cl)cc12`, the inhibition is -2.31%.

For the compound `O=c1c(O)c(-c2cccs2)oc2ccccc12`, the inhibition was -4%.

In the case of `Cc1cc(C(=O)NNS(=O)(=O)c2cccc(Cl)c2)nn1C(C)(C)C`, the inhibition was 2.6%.

Consider `CC(C)(C)NC(=O)Cn1c(Cl)nc2ccccc21`, for which the inhibition is -2.82%.

In the case of `Nc1nc(-c2ccc3ccccc3c2)cs1`, the inhibition is 67.7%.

Regarding `Cc1ccc(OCc2csc(N)n2)cc1`, the inhibition was 2.65%.

On to `COc1ccc(-c2csc(N)n2)cc1`, for which the inhibition is 84.2%.

Take `Nc1nc(-c2ccccc2)cs1`: the inhibition was 56.7%.

With `Fc1cccc(-c2csc(-c3ccno3)n2)c1`, the inhibition is 0.3%.

Regarding `COc1ccc(OCc2csc(N)n2)cc1`, the inhibition was -2.49%.

As for `CC(=O)Nc1cccc(-c2csc(N)n2)c1`, the inhibition is 1.85%.

Turning to `Nc1nc(-c2ccc(-c3ccccc3)cc2)cs1`, the inhibition was -0.75%.

Turning to `CCCCOc1ccc(NC(=O)C(=O)NCCC2=CCCCC2)cc1`, the inhibition was -6%.

Take `Cc1ccc(NC2=NC3(CCCC3)N=C(N)N2)c(C)c1`: the inhibition was -0.52%.

In the case of `CCC1CCCCN1C(=O)CSc1nnc(CNC(=O)COc2ccc(Cl)cc2)o1` (stereo not drawn), the inhibition was 0.62%.

For the compound `CC(=O)Nc1ccc(C(=O)NCC(=O)OCc2ccccc2F)cc1`, the inhibition was 8.24%.

Take `C=CCNC(=O)c1sc(-c2ccccc2)nc1C`: the inhibition is -4.4%.

Take `COCCn1c(SCC(=O)N2CCN(c3ccccc3)CC2)nc2c(c1=O)SC(C)C2` (stereo not drawn): the inhibition was -6.25%.

Take `O=C(COC(=O)c1cccs1)NCC1CCCO1` (stereo not drawn): the inhibition was -10.3%.

On to `COC(=O)Nc1ccc(S(=O)(=O)NCc2ccccn2)cc1`, for which the inhibition was 4.77%.

For `Cc1ccc2c(c1)C1CN(C)CCC1N2C(=O)c1cccc(S(=O)(=O)N(C)C)c1` (stereo not drawn), the inhibition was 1.67%.

Turning to `COCCOc1ccc(C(F)(F)F)cc1Nc1nc2ccccc2o1`, the inhibition is 11.7%.

For `COc1cc(/C=N/OCC(=O)Nc2cc(C)on2)ccc1OCc1ccccc1`, the inhibition was 6.49%.

For `CC1CCCN(c2c([N+](=O)[O-])cc(C(=O)O)cc2[N+](=O)[O-])C1` (stereo not drawn), the inhibition was -5.57%.

Regarding `O=[N+]([O-])c1ccc(N2CCCCC2)s1`, the inhibition was 48.3%.

For the compound `O=C(Cc1c[nH]c2ccccc12)NCc1ccc2c(c1)OCO2`, the inhibition is 8.71%.

On to `CCCOc1ccc2c3c(c(=O)oc2c1OCCC)CCCC3`, for which the inhibition is 30.6%.

Regarding `CCOc1c(OC)ccc2c3c(c(=O)oc12)CCCC3`, the inhibition is 12.9%.

As for `Cc1cc(CNC(=S)Nc2ccc(Br)cc2Cl)nn1C`, the inhibition is 9.6%.

Consider `Cc1cccc(-n2c(O)c(C=Nc3ccc(O)cc3)c3ccccc3c2=O)n1`, for which the inhibition is -0.55%.

In the case of `CCN(CC)c1ccc(N=Cc2c(O)n(-c3ccc(OC)cc3)c(=O)[nH]c2=O)cc1`, the inhibition is -3.8%.

For `Cc1ccc(N=Cc2c(O)n(-c3ccc(C)cc3)c(=O)[nH]c2=O)cc1`, the inhibition is -7.29%.

For `CCOc1ccc(N=Cc2c(O)n(Cc3ccccc3)c(=S)[nH]c2=O)cc1`, the inhibition is 72.9%.

On to `COc1ccc(N=Cc2c(O)n(-c3cccc(C)n3)c(=O)c3ccccc23)cc1`, for which the inhibition was 16.8%.

For the compound `COc1cc(CN=Cc2c(O)n(C(C)(C)C)c(=O)[nH]c2=O)cc(OC)c1`, the inhibition is -1.21%.

Regarding `CCOc1ccccc1-n1c(O)c(C=Nc2ccc(N(CC)CC)cc2)c(=O)[nH]c1=O`, the inhibition was -4.16%.

Regarding `CCOc1ccc(-n2c(O)c(C=Nc3ccc(N4CCOCC4)cc3)c(=O)[nH]c2=O)cc1`, the inhibition was -4.71%.

As for `O=C(O)c1ccc(CSc2nc3ccc(N4C(=O)C5C6C=CC(C6)C5C4=O)cc3s2)cc1` (stereo not drawn), the inhibition was -3.36%.

`CN=C1SC(CC(=O)Nc2ccccc2F)C(=O)N1C` (stereo not drawn): the inhibition is -3.74%.

For `COc1cccc(NC(=S)NNC(=O)c2ccccc2OC(F)F)c1`, the inhibition is -13.3%.

With `COc1ccc(C)cc1N(C(=O)CNC(=O)c1ccco1)C(C(=O)NC1CCCC1)c1cccnc1` (stereo not drawn), the inhibition was -8.51%.

Turning to `COc1cccc(-c2nn(-c3ccccc3)cc2CN(C)Cc2ccon2)c1`, the inhibition is -3.56%.

As for `CN(C)S(=O)(=O)c1ccc2oc(SCC(N)=O)nc2c1`, the inhibition is -16.7%.

As for `CC1=NN(C(=O)COc2ccccc2)C(O)(c2cccnc2)C1` (stereo not drawn), the inhibition is -1.6%.

As for `COc1ccc(CCN(C)CC(O)c2ccccc2)cc1OC` (stereo not drawn), the inhibition is 1.49%.

As to `CCOc1ccc(-n2c(O)c(C=Nc3ccc(NC(C)=O)cc3)c(=O)[nH]c2=O)cc1`, the inhibition was 4.04%.

For `CCOc1ccc(-n2c(O)c(C=Nc3ccc(N(CC)CC)cc3)c(=O)[nH]c2=O)cc1`, the inhibition was -0.69%.

Consider `CC1CCCN(c2nc3c(c(=O)[nH]c(=O)n3C)n2CCSc2ncccn2)C1` (stereo not drawn), for which the inhibition was 2.85%.

In the case of `COC(=O)C1C2c3ccccc3OC1(C)N=c1s/c(=C/c3cnn(C)c3)c(=O)n12` (stereo not drawn), the inhibition was 58.3%.

As for `COC(=O)C1C2c3ccccc3OC1(C)N=c1s/c(=C/c3cn(C)nc3C)c(=O)n12` (stereo not drawn), the inhibition is -3.65%.
